From PubChem BioAssay
RXFP1 antag: RXFP1 (human) relaxin receptor antagonism. HEK293-RXFP1, relaxin-stimulated cAMP HTRF, 30 min; stronger effect = lower value. activity change, negative = inhibition, % at 57.5 µM. actives 0.59% (n = 350,000). AID 1259400;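 active = activity change of -60% or lower, but not beyond a set lower limit; inconclusive = change between -60% and -40%, or beyond the set limit; inactive = change above -40%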; note: % is set by controls: 0 for no effect and ±100 for the full control effect
Target sequence (Q9HBX9 whole entry, looked up): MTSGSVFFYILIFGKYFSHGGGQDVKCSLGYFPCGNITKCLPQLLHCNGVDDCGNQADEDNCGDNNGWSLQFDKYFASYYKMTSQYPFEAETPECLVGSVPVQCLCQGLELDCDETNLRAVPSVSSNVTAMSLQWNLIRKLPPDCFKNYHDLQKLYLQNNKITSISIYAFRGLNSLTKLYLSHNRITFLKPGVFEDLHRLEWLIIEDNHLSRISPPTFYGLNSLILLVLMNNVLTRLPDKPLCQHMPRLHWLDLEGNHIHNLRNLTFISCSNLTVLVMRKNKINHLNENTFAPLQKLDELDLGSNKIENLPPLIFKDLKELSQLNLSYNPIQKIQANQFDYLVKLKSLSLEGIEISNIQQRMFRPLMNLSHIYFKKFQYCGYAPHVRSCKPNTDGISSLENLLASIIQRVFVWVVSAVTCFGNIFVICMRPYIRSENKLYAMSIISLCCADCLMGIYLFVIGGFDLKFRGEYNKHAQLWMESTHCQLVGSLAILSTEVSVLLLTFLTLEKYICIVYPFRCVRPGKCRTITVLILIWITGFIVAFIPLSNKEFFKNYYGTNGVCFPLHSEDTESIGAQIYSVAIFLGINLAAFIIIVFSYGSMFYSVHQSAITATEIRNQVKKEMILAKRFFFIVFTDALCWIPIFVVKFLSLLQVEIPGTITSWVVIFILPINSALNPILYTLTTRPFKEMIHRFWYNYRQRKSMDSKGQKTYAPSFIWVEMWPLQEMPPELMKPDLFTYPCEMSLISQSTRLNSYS
IL-2 act: activators of IL-2; IL-2 activation reporter assay, cell-based qHTS; stimulated with anti-CD3/CD4/CD28 beads; in transgenic mouse T cells; activation, % (series mostly up to about 46 µM); actives 0.065% (n = 360,000); in the data active = activation above about 50%; inconclusive = mostly about 30% to 49%; note: 0% is about no effect
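Using fluorescent plate cytometry, EGFP and DsRed are detected in transgenic mouse T cells stimulated 18 h at 37 degrees C with antibody-coated beads after 60 min compound pretreatment.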
BRCA1 expr up: increases BRCA1 expression; Potency, µM (series often up to 46.1 µM), inactives show top-dose activation, usual class: activators; actives 1.1% (n = 380,000); MCF7-BRCA1-FFLuc reporter, luminescence, 48 h; response scale: scaled: vehicle 0%, 10 µM genistein 100%; note: potency is the fitted concentration of half-maximal effect; nearly all actives have a fitted effect of over 80% in size
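MCF7 cells carrying a BRCA1-firefly luciferase reporter (2000 cells/well, phenol-red free MEM) were attached for 2 h at 37 °C, then given compounds for 48 h. Luminescence was read 15 min after luciferase reagent; activity normalized to genistein (10 microM) and DMSO.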
NPSR antag: neuropeptide S receptor (human) antagonism, cAMP; CHO-NPSR cells, cAMP TR-FRET, antagonist mode; Potency, µM (highest dose often 38.3 µM), for the others: at the top dose activity change, negative = inhibition, most hits filed as inhibitors; Q6W5P4; actives 1% (n = 220,000); AID 1461; note: potency is the fitted concentration of half-maximal effect; % is set by controls: 0 for no effect and ±100 for the full control effect; nearly all actives have a fitted effect of over 50% in size
Giardia killer: Giardia lamblia killing | activity change, % at 7.66 µM, hits read low | Giardia lamblia trophozoite viability | actives 0.15% (n = 340,000); in the data active = activity change below about -80%; inconclusive = between about -30% and that limit;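 note: parasites exposed to compound for two days anaerobically before the ATP read; % is set by controls: 0 for no effect and ±100 for the full control effect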
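Killing of trophozoites was scored by loss of ATP luminescence after a 48 hrs anaerobic exposure to compounds at 37 deg C, using 100 cells per well.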
RXFP1 ag: agonists of human relaxin receptor RXFP1 | Potency, µM (titrated, usually from 57.5 µM), without a hit: top-dose activation, usual class: activators | AID 2676 | HEK293T-RXFP1 cAMP TR-FRET, 30 min; response scale: percent of porcine relaxin response, buffer zero | actives 0.3% (n = 370,000); note: potency is the fitted concentration of half-maximal effect; % is set by controls: 0 for no effect and ±100 for the full control effect; nearly all actives have a fitted effect of over 60% in size
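Agonist response is measured as cAMP accumulation in an RXFP1-transfected HEK293T line under PDE4 inhibition. Values are scaled between buffer-only and 29 nM porcine relaxin, and EC50s come from standard Hill equation fits.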
* marks the source's active call; other numbers are inactive results; [ ] = another dose, or the depositor's remark. This is a sample that favours compounds with a hit; in the whole collection about 1.9% have one here. Unless noted, calls come from the whole dose curve; as a rule, active = well fitted curve in the direction sought with a large enough effect; inconclusive = small, poorly fitted or top-dose-only effect, or another doubt; inactive = no such curve, though single readings can be large; an effect the other way counts as inactive or inconclusive.

Screening CC1CC=CC2C1C(=O)N(Cc1ccccc1)C2c1ccc(C(F)(F)F)cc1 (configuration not stated) returned Giardia killer -7.4.
`C=C1C=C(C)n2ncc(C(=O)Nc3ccc(C)cn3)c2N1` gave BRCA1 expr up -8.0%.
`Cc1ccc(C(C)C)c(OCc2ccc(C(=O)N/N=C/c3cccc(O)c3O)cc2)c1` gave RXFP1 antag -26.7, IL-2 act -4.8, BRCA1 expr up -87.7%, NPSR antag 10µM*, Giardia killer -24.5 and RXFP1 ag -0.1%.
COc1cccc(-c2cc(C(=O)NCc3ccco3)c3ccccc3n2)c1 was read as RXFP1 antag -86.2*, IL-2 act 2.4, BRCA1 expr up 0.6%, Giardia killer -2.5 and RXFP1 ag -1.5%.
Screening COc1ccccc1OCC(=O)N(Cc1ccco1)Cc1ccccc1F returned RXFP1 antag -61.8* and RXFP1 ag -2.0%.
`Cc1cc(C)nc(NS(=O)(=O)c2ccc(NC(=O)CSc3nc(-c4ccccc4)c(C#N)c(=O)[nH]3)cc2)n1` gave RXFP1 antag 19.1, IL-2 act -3.2, BRCA1 expr up 6.4%, NPSR antag 3.98µM*, Giardia killer -5.2 and RXFP1 ag 17.8µM*.
For CN(C)C(=O)c1cc(C(=O)c2ccc(C(F)(F)F)cc2)c[nH]1 the results were RXFP1 antag 7.9, IL-2 act -0.3, BRCA1 expr up 10µM*, Giardia killer -13.1 and RXFP1 ag -2.3%.
Cc1ccc(S(=O)(=O)N2CCN(S(=O)(=O)c3ccc4c(c3)OCCCO4)CC2)cc1 was read as BRCA1 expr up 11.3% and Giardia killer 7.5.
Screening N/C(=N\OC(=O)COc1ccc(Br)cc1Cl)c1ccccn1 returned RXFP1 antag 11.3, IL-2 act 2.7, BRCA1 expr up 3.4%, NPSR antag 0.9%, Giardia killer -3.7 and RXFP1 ag 2.5%.
`O=C1/C(=C/c2ccc(N3CCOCC3)o2)SC(=Nc2ccccc2)N1CCc1c[nH]c2ccccc12` gave RXFP1 antag -80.5*, IL-2 act 11.8, BRCA1 expr up -85.0%, NPSR antag inconclusive, Giardia killer -14.2 and RXFP1 ag 2.0%.
`CCC1CN(C(=O)N2CCC(C(=O)NCCc3ccccc3Cl)CC2)c2cc(C)ccc2O1` (configuration not stated) gave RXFP1 antag -87.5* and RXFP1 ag 3.0%.
O=C(NC(=S)Nc1ccc(O)cc1)c1ccccc1Cl was read as RXFP1 antag -0.3, IL-2 act 1.3, BRCA1 expr up inconclusive, NPSR antag -14.5%, Giardia killer -8.1 and RXFP1 ag -1.8%.
`CCOC(=O)c1ccc(NC(=O)/C=C/c2cccs2)cc1` gave RXFP1 antag -101.5*, IL-2 act 0.8, BRCA1 expr up 75.7%, NPSR antag -37.6%, Giardia killer 8.4 and RXFP1 ag 0.5%.
COc1ccc(C(C)NC(=O)Nc2ccc(C(C)=O)cc2)cc1OC (configuration not stated) was read as RXFP1 antag -4.7, IL-2 act -0.6, BRCA1 expr up 11.2µM*, Giardia killer 20.7 and RXFP1 ag 0.1%.
Screening Cc1cc(NC(=O)NC(=O)c2ccccc2)no1 returned RXFP1 antag -3.8, IL-2 act -0.3, BRCA1 expr up 5.01µM*, Giardia killer 31.8 and RXFP1 ag 0.0%.
`Cc1ccc(S(=O)(=O)N2CCN(c3nc(-n4ccnc4)nc4ccccc34)CC2)cc1` gave BRCA1 expr up 29.9%.
For O=C(CCCN1C(=O)c2cccnc2Oc2ccc(Cl)cc21)NCc1ccccc1F the results were RXFP1 antag -16.8 and RXFP1 ag 0.5%.
N[C@H]1CN(c2c(F)cc3c(=O)c(C(=O)O)cn(C4C[C@@H]4F)c3c2Cl)CC12CC2 (some centres not stated) was read as RXFP1 antag -17.5.
Screening O=C(Nc1ccc(Br)cc1)c1ccco1 returned RXFP1 antag 13.7, IL-2 act 1.5, BRCA1 expr up inconclusive, NPSR antag -2.6%[46.1 µM], Giardia killer 37.1 and RXFP1 ag 1.6%.
CC1CCC(C(=O)NC(C(=O)OCC(=O)c2ccc(Br)cc2)C(C)C)CC1 (configuration not stated) was read as BRCA1 expr up -7.0% and RXFP1 ag 1.8%.
CC(=O)Oc1ccc(/C=C2/CCc3ccccc3C2=O)cc1 was read as RXFP1 antag -9.9, IL-2 act 1.8, BRCA1 expr up 12.6µM*, NPSR antag 10.4%, Giardia killer inconclusive and RXFP1 ag -0.6%.
Screening CC1=NN(c2cccc(C(=O)O)c2)C(=O)/C1=C\C=C/c1ccccc1 returned RXFP1 antag -74.6*, IL-2 act -1.3, BRCA1 expr up -47.5%, NPSR antag 7.94µM*, Giardia killer -3.7 and RXFP1 ag 1.1%.
Screening CCCCCCCCCCCCCCC(O)C[N+](C)(CCO)CCO (configuration not stated) returned RXFP1 antag -60.8*, IL-2 act -6.0, BRCA1 expr up -87.3% and Giardia killer 17.8.
`CCC(C)NC(=O)C1CCN(c2nc(C)cc(C)n2)CC1` (configuration not stated) gave RXFP1 antag -19.5, IL-2 act 0.9, BRCA1 expr up -0.9%, NPSR antag 8.9%[46.1 µM], Giardia killer 17.5 and RXFP1 ag -0.3%.
Screening Cc1ccc(N2CC(NC(=O)c3ccc(S(=O)(=O)N4CCCC4)cc3)CC2=O)cc1C (configuration not stated) returned RXFP1 antag -7.6 and RXFP1 ag 0.5%.
O=S(=O)(c1ccc2c(c1)OCO2)N1CCN(c2nc(-c3cccs3)nc3ccccc23)CC1 was read as BRCA1 expr up 31.7% and Giardia killer -18.3.
`CC(C)COC(=O)C(C#N)c1nc2ccccc2nc1N1CCN(Cc2ccccc2)CC1` (configuration not stated) gave RXFP1 antag 2.8, IL-2 act -1.2, BRCA1 expr up -8.2%, NPSR antag -22.3%[46.1 µM], Giardia killer 6.2 and RXFP1 ag -0.3%.
`CCCC(=O)N1CCN(c2ccc(NC(=O)c3ccc([N+](=O)[O-])o3)cc2)CC1` gave RXFP1 antag 3.2, IL-2 act -3.1, BRCA1 expr up -90.3%, NPSR antag 7.94µM*, Giardia killer -81.6* and RXFP1 ag -1.9%.
For O=C1c2ccccc2NC(c2cc(Br)c3c(c2)OCO3)N1Cc1ccco1 (configuration not stated) the results were BRCA1 expr up -25.5% and Giardia killer -1.4.
